Here are results for eight compounds from PubChem BioAssay (Tox21).

Experiment [1] is described as follows: Nuclear factor erythroid 2-related factor 2/antioxidant responsive element (Nrf2/ARE) small molecule agonists: qHTS cell viability counter screen in human keratinocytes (AID 1919968; active = well fitted curve in the direction sought with a large enough effect in the repeat runs; an effect the other way counts as inactive or inconclusive; also: nearly all actives have a fitted effect of over 55% in size; also: potency is read from the fitted curve at half-maximal effect). An outline of the steps:
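Stably transfected HaCaT (KeratinoSens), 1,500/well. Test agents in DMSO were applied for 23 h, 37 C/5% CO2. CellTiter-Fluor was incubated 1 h before the fluorescence read.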
Background: qHTS replaces the single test concentration by a dilution series.

Experiment [2] is described as follows: Nuclear factor erythroid 2-related factor 2/antioxidant responsive element (Nrf2/ARE) small molecule agonists: luciferase reporter gene qHTS assay in human keratinocytes (AID 1919969). Also: nearly all actives have a fitted effect of over 35% in size. Also: potency is read from the fitted curve at half-maximal effect.
Experiment [3] deals with Gonadotropin-releasing hormone receptor (Homo sapiens) (UniProt P30968). Description: Human gonadotropin-releasing hormone receptor (GnRHR) small molecule agonists, calcium flux assay in GnRHR-HEK293 cells (AID 1920063). Also: nearly all actives have a fitted effect of over 35% in size. Summed up: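 Stable human GnRHR HEK293 line. 18 h plating, then calcium dye for 1 h at 37 C. Agonist-mode compound addition from DMSO stocks; fluorescence monitored 3 min.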

Experiment [4] concerns the target KiSS-1 receptor (Homo sapiens) (UniProt Q969F8). The experiment in a line: Human kisspeptin (KISS1R) small molecule agonists, calcium flux assay in KISS1R-HEK293 cells (AID 1920064; active = well fitted curve in the direction sought with a large enough effect in the repeat runs; an effect the other way counts as inactive or inconclusive). An outline of the steps:
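After overnight (18 h) culture at 37 C/5% CO2, human KISS1R-HEK293 cells received calcium dye for 1 h, then test compound; emission at 540 nm (excitation 480 nm) was tracked for 3 min.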

The nature of experiment [5]: G protein-coupled receptor (GPCR) small molecule agonists, calcium flux assay: HEK293 wild type cell line counter screen (AID 1920065). An outline of the steps: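 Following 18 h incubation at 37 C/5% CO2, plates got calcium dye for 1 h; compounds, ATP or DMSO were then pinned in and fluorescence followed kinetically (480/540 nm).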
Background: Calcium flux is commonly read through the fluorescence of an indicator in the cells.

Experiment [6] is described as follows: p53 small molecule agonists, cell-based qHTS assay with human liver microsomes (AID 1963577).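 Also: p53 response element beta-lactamase reporter cells with liver microsomes plus NADPH.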 An outline of the steps:
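With metabolic activation: human liver microsomes (0.5 mg/mL final) plus NADPH (0.5 mg/mL final) added alongside compounds to p53RE-bla cells; 16 h 37 C exposure; beta-lactamase read by LiveBLAzer fluorescence.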

Experiment [7] can be described thus: p53 small molecule agonists, cell-based qHTS assay with rat liver microsomes (AID 1963578). An outline of the steps: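 Metabolic activation by rat liver microsomes and NADPH, each 0.5 mg/mL final, added right after compounds to p53RE-bla reporter cells (4,000/well, plated 5 h earlier). 16 h at 37 C, then LiveBLAzer substrate for 2 h at room temperature in the dark; fluorescence read-out.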

Experiment [8] in a line: p53 small molecule agonists, cell-based qHTS assay with human liver microsomes: qHTS cell viability counter screen (AID 1963579). Also: nearly all actives have a fitted effect of over 45% in size. Also: potency is read from the fitted curve at half-maximal effect. An outline of the steps: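 Metabolic activation used human liver microsomes and NADPH, both 0.5 mg/mL final, over 16 hours at 37 C on p53RE-bla cells (4,000/well). Cytotoxicity measured by CellTiter-Glo luminescence, 30 min at room temperature.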

Experiment [9] is described as follows: p53 small molecule agonists, cell-based qHTS assay: qHTS cell viability counter screen (AID 1963581). Also: nearly all actives have a fitted effect of over 45% in size. Also: potency is read from the fitted curve at half-maximal effect. An outline of the steps:
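qHTS counter screen: 16 h compound exposure at 37 C of p53RE-bla HCT-116 cells (4,000 per well, seeded 5 h prior), cell viability by ATP luminescence.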

Experiment [10] in a line: p53 small molecule agonists, cell-based qHTS assay (AID 1963582; active = well fitted activation curve with a large enough effect in the signal ratio in the repeat runs, not every such curve was filed as active; the % refers to the signal ratio). Summed up: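 Measured: fluorescence from cleaved LiveBLAzer substrate. System: p53RE-bla cells, 16 h compound treatment at 37 C, 2 h substrate step at room temperature.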
Experiment [11] concerns the target 5-hydroxytryptamine receptor 2A (Homo sapiens) (UniProt P28223). Description: 5-hydroxytryptamine receptor 2A (HTR2A) small molecule antagonists, cell-based qHTS assay (AID 1963586). Also: nearly all actives have a fitted effect of over 45% in size. An outline of the steps:
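CHO cells stably expressing human HTR2A were plated for 18 h at 37 C, then loaded with calcium dye for 1 h. Compounds were preincubated 5 min at room temperature before DOI (4 nM solution) was added. Kinetic fluorescence was read for 3 min.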

Experiment [12] shares this target. The experiment in a line: 5-hydroxytryptamine receptor 2A (HTR2A) small molecule agonists, cell-based qHTS assay (AID 1963587). Also: nearly all actives have a fitted effect of over 30% in size. Summed up: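 Kinetic calcium-flux fluorescence (2 min, 1 sec intervals) after compound addition in agonist mode. HTR2A-CHO cells were cultured 18 h, then dye-loaded 1 h at 37 C.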
Experiment [13] deals with Muscarinic acetylcholine receptor M1 (Homo sapiens) (UniProt P11229). The experiment in a line: Cholinergic receptor muscarinic 1 (CHRM1) small molecule agonists, cell-based qHTS assay (AID 1963589). Also: nearly all actives have a fitted effect of over 35% in size. Summed up:
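Kinetic fluorescence (1 s intervals) of calcium-sensitive dye in human M1 CHO cells after compound addition; cells pre-incubated 18 h at 37 C/5% CO2 and dye-loaded 1 h.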

A short description of experiment [14]: cAMP Responsive Elements (CRE) small molecule agonists, cell-based qHTS assay (AID 1963590). Summed up: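 Test agents in DMSO were incubated 3 h at 37 C/5% CO2 with CRE-bla HEK 293T cells seeded 18 h earlier; LiveBLAzer B/G FRET substrate was added and read after 2 h at room temperature.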
A short description of experiment [15]: cAMP Responsive Elements (CRE) small molecule antagonists, cell-based qHTS assay (AID 1963591; active = well fitted inhibition curve with a large enough effect in the signal ratio in the repeat runs, not every such curve was filed as active; the % refers to the signal ratio). Summed up: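 Reporter line CRE-bla HEK 293T in dialyzed-FBS DMEM; cells preincubated 18 h, treated 3 h with compound plus NKH477 (0.25 uM final); LiveBLAzer FRET, 2 h RT.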
Experiment [16] addresses D(2) dopamine receptor (Homo sapiens) (UniProt P14416). Description: Dopamine D2 receptor (DRD2) small molecule agonists, cell-based qHTS assay (AID 1963594). Also: nearly all actives have a fitted effect of over 35% in size. An outline of the steps: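 cAMP accumulation in DRD2-HEK293 cells measured by HTRF after 1 h detection; compounds added 10 min before NKH477 (200nM […]) forskolin-analogue stimulation, 30 min at room temperature, with Ro20-1724 present at 0.1 mM final.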

In experiment [17] the target is Beta-2 adrenergic receptor (Homo sapiens) (UniProt P07550). The experiment in a line: Adrenergic beta2 receptor (ADRB2) small molecule antagonists, cell-based qHTS assay (AID 1963592). Also: series mostly up to about 92 µM; nearly all actives have a fitted effect of over 50% in size. Summed up:
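Assay format: CHO-ADRB2 cells, 18-20hr seeding at 37C/5% CO2, then compound plus 1nM isoproterenol agonist mix for 0.5hr RT. Homogeneous time-resolved fluorescence cAMP detection after 1hr, expressed as 665/615 nm ratio.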

Experiment [18] has as its target D(2) dopamine receptor (Homo sapiens) (UniProt P14416). Description: Dopamine D2 receptor (DRD2) small molecule antagonists, cell-based qHTS assay (AID 1963595; active = well fitted inhibition curve with a large enough effect in the signal ratio in the repeat runs, with a control signal flat; the % refers to the signal ratio; also: potency is read from the fitted curve at half-maximal effect). An outline of the steps: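 Readout: HTRF cAMP, cAMP-d2 competing with cellular cAMP for anti-cAMP cryptate, read after 1 h. Cells: DRD2-HEK293. Conditions: 0.1 mM Ro20-1724, 12 nM quinpirole, 200 nM NKH477, 30 min RT.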

Experiment [19] deals with Muscarinic acetylcholine receptor M1 (Homo sapiens) (UniProt P11229). The experiment in a line: Cholinergic receptor muscarinic 1 (CHRM1) small molecule antagonists, cell-based qHTS assay (AID 1963588). Also: nearly all actives have a fitted effect of over 40% in size. Summed up:
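Compounds were tested at 15 concentrations in three independent runs. Dye-loaded CHRM1-CHO cells were exposed 5 min at room temperature before stimulation by acetylcholine added at 50nM. Intracellular calcium was read kinetically on FDSS for 3 min.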

Unmarked numbers belong to inactive results. Results filed as inconclusive are left out. Calls of active or inactive are those of the source. Unless noted, calls follow the shape of the full dose curve.

D(2) dopamine receptor (Homo sapiens), sequence (P14416 whole entry, looked up): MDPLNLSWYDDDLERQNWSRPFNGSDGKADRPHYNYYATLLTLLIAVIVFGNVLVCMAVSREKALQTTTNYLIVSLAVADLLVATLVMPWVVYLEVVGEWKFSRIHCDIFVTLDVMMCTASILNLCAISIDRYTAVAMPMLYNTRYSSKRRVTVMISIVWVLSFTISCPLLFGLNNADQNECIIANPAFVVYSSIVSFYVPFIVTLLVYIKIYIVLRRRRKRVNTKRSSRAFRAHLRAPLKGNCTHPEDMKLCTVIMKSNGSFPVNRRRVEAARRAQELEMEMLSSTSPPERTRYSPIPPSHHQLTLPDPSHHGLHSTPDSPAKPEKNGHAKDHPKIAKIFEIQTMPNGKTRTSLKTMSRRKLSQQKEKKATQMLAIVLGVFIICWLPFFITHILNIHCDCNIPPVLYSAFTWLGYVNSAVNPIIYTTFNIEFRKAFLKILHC
Gonadotropin-releasing hormone receptor (Homo sapiens), sequence (P30968 whole entry, looked up): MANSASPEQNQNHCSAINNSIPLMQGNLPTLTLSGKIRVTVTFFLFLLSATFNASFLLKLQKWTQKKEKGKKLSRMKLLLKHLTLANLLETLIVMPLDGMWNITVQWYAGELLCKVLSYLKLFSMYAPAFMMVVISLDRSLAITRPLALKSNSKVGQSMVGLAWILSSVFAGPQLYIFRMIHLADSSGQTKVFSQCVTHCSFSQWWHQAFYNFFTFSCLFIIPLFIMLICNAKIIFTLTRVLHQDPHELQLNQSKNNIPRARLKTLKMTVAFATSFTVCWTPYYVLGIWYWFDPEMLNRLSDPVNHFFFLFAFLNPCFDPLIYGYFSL
Beta-2 adrenergic receptor (Homo sapiens), sequence (P07550 whole entry, looked up): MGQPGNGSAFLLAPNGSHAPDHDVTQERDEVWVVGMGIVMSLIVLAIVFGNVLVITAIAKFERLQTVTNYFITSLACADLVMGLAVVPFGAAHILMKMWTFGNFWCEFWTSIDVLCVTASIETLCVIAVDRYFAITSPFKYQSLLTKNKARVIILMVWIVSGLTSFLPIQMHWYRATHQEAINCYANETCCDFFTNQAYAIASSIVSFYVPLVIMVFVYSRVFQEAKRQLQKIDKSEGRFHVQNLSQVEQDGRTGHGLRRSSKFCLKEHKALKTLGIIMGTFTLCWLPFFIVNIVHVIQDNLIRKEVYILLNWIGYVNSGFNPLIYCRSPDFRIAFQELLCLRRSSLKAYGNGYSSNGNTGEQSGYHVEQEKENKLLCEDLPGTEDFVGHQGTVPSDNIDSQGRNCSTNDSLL
KiSS-1 receptor (Homo sapiens), sequence (Q969F8 whole entry, looked up): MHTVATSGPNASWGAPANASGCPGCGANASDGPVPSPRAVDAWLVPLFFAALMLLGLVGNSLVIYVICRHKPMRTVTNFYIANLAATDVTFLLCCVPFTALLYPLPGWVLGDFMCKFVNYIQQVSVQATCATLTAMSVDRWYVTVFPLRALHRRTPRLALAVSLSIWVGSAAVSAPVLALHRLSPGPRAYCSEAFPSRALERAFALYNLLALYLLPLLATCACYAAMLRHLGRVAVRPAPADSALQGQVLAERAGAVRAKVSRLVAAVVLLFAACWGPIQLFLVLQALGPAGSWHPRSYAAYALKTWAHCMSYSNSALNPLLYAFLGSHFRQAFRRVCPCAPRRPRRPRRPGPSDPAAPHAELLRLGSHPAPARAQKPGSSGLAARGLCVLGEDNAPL
5-hydroxytryptamine receptor 2A (Homo sapiens), sequence (P28223 whole entry, looked up): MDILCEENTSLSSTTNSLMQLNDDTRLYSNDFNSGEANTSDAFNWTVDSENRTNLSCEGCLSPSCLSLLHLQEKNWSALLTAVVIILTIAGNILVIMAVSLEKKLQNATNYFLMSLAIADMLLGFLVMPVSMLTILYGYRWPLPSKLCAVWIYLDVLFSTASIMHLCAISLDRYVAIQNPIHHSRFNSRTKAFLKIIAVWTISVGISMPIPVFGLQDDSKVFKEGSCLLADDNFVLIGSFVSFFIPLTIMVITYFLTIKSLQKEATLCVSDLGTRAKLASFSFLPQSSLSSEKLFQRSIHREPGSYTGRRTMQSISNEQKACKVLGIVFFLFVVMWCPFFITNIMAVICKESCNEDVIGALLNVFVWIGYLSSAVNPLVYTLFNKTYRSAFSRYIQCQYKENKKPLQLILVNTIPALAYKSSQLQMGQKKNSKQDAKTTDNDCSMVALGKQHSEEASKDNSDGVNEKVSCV
Muscarinic acetylcholine receptor M1 (Homo sapiens), sequence (P11229 whole entry, looked up): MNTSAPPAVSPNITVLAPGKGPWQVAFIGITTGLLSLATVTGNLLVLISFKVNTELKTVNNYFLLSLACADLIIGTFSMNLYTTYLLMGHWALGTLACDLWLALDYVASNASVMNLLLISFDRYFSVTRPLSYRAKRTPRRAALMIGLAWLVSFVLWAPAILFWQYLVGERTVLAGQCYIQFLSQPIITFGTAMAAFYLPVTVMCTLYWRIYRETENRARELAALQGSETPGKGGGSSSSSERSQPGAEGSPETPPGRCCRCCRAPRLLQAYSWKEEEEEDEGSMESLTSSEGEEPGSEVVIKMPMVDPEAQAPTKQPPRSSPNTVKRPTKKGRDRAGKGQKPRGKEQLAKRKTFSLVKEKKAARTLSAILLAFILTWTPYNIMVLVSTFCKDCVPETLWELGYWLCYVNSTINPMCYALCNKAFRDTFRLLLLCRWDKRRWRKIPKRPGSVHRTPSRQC

Consider `CC(=O)Nc1cc(S(=O)(=O)O)cc2cc(S(=O)(=O)O)c(N=Nc3ccccc3)c(O)c12`, for which, in experiment [1], the Potency is 27.3 µM (active). Further, the Potency entry in [2], in [3], in experiment [6], in [7], in [8] and in experiment [9] was “inactive” each time. The Potency entry in [10], in experiment [11], in experiment [12], in [13], in experiment [14] and in experiment [15] was “inactive” each time. In addition, in [16], the Potency result is “inactive”. Further, the outcome in experiment [4] and in experiment [5] was inactive.
In the case of `CCN(CC)CCNC(=O)c1cc(Cl)c(N)cc1OC`, the Potency entry in experiment [1], in experiment [2], in [3], in [6], in [7] and in experiment [8] was “inactive” in each case. For the same compound, the Potency entry in experiment [9], in experiment [10], in experiment [14], in [15], in experiment [17] and in [16] was “inactive” throughout. Besides, the outcome in experiment [4] and in experiment [5] was inactive. Besides, the Potency in experiment [18] was 1.68 µM (active).
For the compound `CCOc1cc(OCC)c(C(C)=O)cc1OCC`, the Potency entry in experiment [1], in experiment [2], in experiment [3], in [6], in experiment [7] and in experiment [8] was “inactive” each time. Besides, the Potency entry in [9], in experiment [10], in [12], in [19], in experiment [13] and in experiment [17] was “inactive” in each case. In addition, the Potency entry in [16] and in [18] was “inactive” each time. The result in experiment [4] and in experiment [5] was inactive.
With `O=C(N[C@@H](Cc1ccccc1)[C@@H](O)C(=O)N1C[C@@H](O)[C@@H](O)C1)c1cc2cc(Cl)ccc2[nH]1`, the Potency entry in experiment [1], in [2], in experiment [3], in [6], in experiment [7] and in [8] was “inactive” in each case. For the same compound, the Potency entry in [9], in experiment [10], in [12], in experiment [19], in experiment [13] and in experiment [15] was “inactive” throughout. The Potency entry in experiment [16] and in experiment [18] was “inactive” in each case. In addition, the result in [4] and in experiment [5] was inactive.
Consider `CC(C)=NNC(N)=S`, for which the Potency in experiment [1] was 30.6 µM (active); in experiment [2] it was 15.4 µM (active). For the same compound, the Potency result in experiment [3], in experiment [6], in [7], in [8], in experiment [9] and in experiment [11] was “inactive” in each case. In addition, the Potency result in experiment [12], in experiment [19], in experiment [13], in experiment [15], in experiment [17] and in experiment [16] was “inactive” each time. In addition, the Potency entry in experiment [18] was “inactive”. The result in experiment [4] and in experiment [5] was inactive.
For the compound `CC(=O)OCC(=O)[C@@]1(O)CCC2C3CCC4=CC(=O)CC[C@]4(C)C3[C@@H](O)C[C@@]21C` (stereo partly drawn), the Potency entry in [1], in experiment [2], in experiment [3], in experiment [6], in [7] and in experiment [8] was “inactive” throughout. Further, the Potency entry in experiment [9], in [11], in experiment [12], in [19], in experiment [14] and in [15] was “inactive” in each case. Besides, the Potency result in experiment [17], in experiment [16] and in experiment [18] was “inactive” each time. Moreover, the outcome in [4] and in experiment [5] was inactive.
Turning to `Cc1oc(-c2ccccc2)nc1CCOc1ccc(C[C@H](Nc2ccccc2C(=O)c2ccccc2)C(=O)O)cc1`, the figures for the Potency in experiment [1], in experiment [8] and in [9] were 30.6 µM (active), 28.9 µM (active) and 20.4 µM (active), respectively. Besides, the Potency result in [2], in [3], in experiment [6], in [7], in experiment [11] and in experiment [12] was “inactive” in each case. Further, the Potency result in [19], in experiment [17], in experiment [16] and in experiment [18] was “inactive” each time. Also, the result in [4] and in experiment [5] was inactive.
For the compound `CC(C)(C)CC(=O)OCC(=O)[C@@]1(O)CC[C@H]2[C@@H]3CCC4=CC(=O)C=C[C@]4(C)[C@H]3[C@@H](O)C[C@@]21C`, the Potency entry in [1], in experiment [2], in experiment [3], in experiment [6], in experiment [7] and in [8] was “inactive” each time. The Potency entry in experiment [9], in experiment [10], in experiment [12], in [19], in [13] and in [15] was “inactive” throughout. In addition, the Potency result in experiment [17] and in experiment [18] was “inactive” each time. In addition, the outcome in experiment [4] and in [5] was inactive.
